High-throughput results deposited in PubChem by Sanford-Burnham Center for Chemical Genomics.
Mac1 fbg inh – blocks human CD11b/CD18 adhesion to fibrinogen; inhibition, % at 10 µM; AID 1497; P05107+P11215; hit rate 0.54% among 93,000; K562 CD11b/CD18 adhesion to fibrinogen, ATPlite luminescence; Mn2+ added to activate the integrin;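 active = primary inhibition of 50% or more at 10 µM, then 40% or more on retest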
CYP2C19 activ – increases human CYP2C19 enzyme activity; P33261; recombinant CYP2C19, luciferin-H EGE luminescence; active compounds read high; 0 = fully inhibited enzyme, 1 = untreated enzyme; activation factor at 5 µM; 96,000 tested, under 10 active;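 active = activation factor of at least 2 at 5 µM in the primary screen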;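 also: 0 = wells with 2.5 mM tranylcypromine and 1 = vehicle-only wells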
CYP2C9 act – CYP2C9 (human) activation; recombinant CYP2C9, luciferin-H conversion, luminescence; active compounds read high; factor 1 = untreated enzyme, 0 = blocked; hit rate 1.4% among 96,000; P11712; AID 1024; activation factor at 5 µM;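 active = activation factor of 2 or more for CYP2C9 at a 5 µM dose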;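 also: 0 = sulfaphenazole-blocked wells and 1 = vehicle-only wells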
Target sequence (P11712 whole entry, looked up): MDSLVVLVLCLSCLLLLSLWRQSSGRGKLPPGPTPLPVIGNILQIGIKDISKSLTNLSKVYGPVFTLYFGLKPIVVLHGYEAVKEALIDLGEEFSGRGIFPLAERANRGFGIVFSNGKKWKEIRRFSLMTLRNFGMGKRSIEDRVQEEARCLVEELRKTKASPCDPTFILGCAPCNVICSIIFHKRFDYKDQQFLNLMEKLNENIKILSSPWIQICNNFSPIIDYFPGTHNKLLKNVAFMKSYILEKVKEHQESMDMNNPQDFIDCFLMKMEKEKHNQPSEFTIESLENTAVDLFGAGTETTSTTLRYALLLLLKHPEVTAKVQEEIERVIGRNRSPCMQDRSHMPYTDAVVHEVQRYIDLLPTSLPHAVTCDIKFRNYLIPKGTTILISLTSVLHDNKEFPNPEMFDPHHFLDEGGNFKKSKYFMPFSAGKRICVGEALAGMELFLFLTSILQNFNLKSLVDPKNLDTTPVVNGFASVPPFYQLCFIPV
CD11b adhes enh – CD11b/CD18-fibrinogen binding enhancement; P05107+P11215; K562 CD11b/CD18 adhesion to fibrinogen, ATPlite luminescence; activation, % at 10 µM; hit rate 0.07% among 93,000; AID 1499;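 active = 10 µM primary screen giving 50% or more activity, confirmed by 40% or more on retest at that dose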
CYP2C9 inhib – human CYP2C9 inhibition; P11712; CYP2C9 Supersomes, luciferin-H conversion, luminescence; inhibition, % at 5 µM; hit rate 20% among 96,000; AID 777;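 active = blocking of liver enzyme CYP2C9 beyond about 50% at 5 µM, limit read from the data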
CYP2C19 inh – inhibitors of human CYP2C19 | CYP2C19 Supersomes, luciferin-H EGE luminescence, 30 min | inhibition, % at 5 µM | hit rate 21% among 96,000 | AID 778;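 active = CYP2C19 inhibition above a set limit at 5 µM in the primary screen, cut at about 50% in these data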;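 also: plate controls were negative control wells for no effect and 2.5 mM tranylcypromine positive control for full effect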
Numbers without * were called inactive; / = not tested or not shown. The list is not random: actives were taken first. Their share in the collection is about 28%.

SMILES	Mac1 fbg inh	CYP2C19 activ	CYP2C9 act	CD11b adhes enh	CYP2C9 inhib	CYP2C19 inh
CC(=O)Nc1ccc(S(=O)(=O)Nc2cccc(C(=O)NC(C)(C)C)c2)cc1	/	0.9	0.7	/	35	8
CCOC(=O)C1CCN(C(c2cc3ccc(C)cc3[nH]c2=O)c2nnnn2C2CCCCC2)CC1 (stereo not drawn)	26	0.2	0.2	4	84*	79*
Cc1cccc2sc(NC(=O)C3c4ccccc4Oc4ccccc43)nc12	0	0.7	0.2	0	80*	31
Cc1cccc(-c2nsc(SCC(=O)NCc3ccco3)n2)c1	4	0.8	0.3	-2	68*	21
COc1ccc(CCC(=O)NCc2ccco2)cc1	-22	0.9	1	15	2	10
CN(C)c1nccc(N(Cc2ccccc2)Cc2ccccc2)c1C#N	0	0.7	0.4	1	65*	27
Cc1nc2c(cnn2-c2ccccc2Cl)c(=O)n1-c1ccc(N2CCC(C)CC2)cc1	-6	0.3	1.4	-3	-38	72*
Cc1cccc(S(=O)(=O)c2c(N)n(/N=C/c3ccco3)c3nc4ccccc4nc23)c1	16	0.4	0.1	2	86*	61*
CCCN(CCC)C1CC(=O)N(Cc2ccccc2)C1=O (stereo not drawn)	-3	0.2	0.9	-1	12	85*
COc1cc(-c2nc(-c3ccccn3)no2)cc(OC)c1OC	-20	1	1.1	-2	-8	-1
O=c1c2ccccc2nnn1CSc1nnc(-c2cccnc2)n1-c1ccccc1F	-3	0.2	1	-3	2	75*
c1ccc(C(c2ccccc2)c2nc(-c3cccnc3)no2)cc1	7	0.1	0	1	96*	86*
COc1cccc(NS(=O)(=O)Cc2ccccc2)c1	/	0.5	0.9	/	8	49
CCC(C)C(=O)Nc1nc(C)c(-c2csc(Nc3cc(Cl)ccc3OC)n2)s1 (stereo not drawn)	-14	1	0.5	10	46	5
O=C1CC(c2ccc(S(=O)(=O)NCc3ccccc3)cc2)CN1 (stereo not drawn)	-7	1.1	1	1	1	-12
COc1ccc(S(=O)(=O)N2CCN(c3ccc4nnc(-c5ccc(F)cc5)n4n3)CC2)cc1	-11	0.1	0	8	97*	90*
Cc1cccc(NC(=O)COc2nsnc2N2CCOCC2)c1	3	0.4	0.8	-6	17	56*
Cc1ccc(S(=O)(=O)N/N=C/c2cccc([N+](=O)[O-])c2)cc1	8	/	/	-2	/	/
Cc1cc(C)n2nc(CC(=O)NCc3ccccc3Cl)nc2n1	-2	/	/	-2	/	/
Cc1ccc(NC(=O)CCn2cccc2)cc1F	-31	0	0.4	-4	61*	96*
Cn1nnnc1SCC(=O)Nc1ccccc1C(=O)NCc1ccccc1	/	1.2	0.9	/	7	-17
CCNC(=S)NNC(=O)c1cc(C2CC2)nc2ccccc12	/	1.1	0.5	/	51*	-11
CCOC(=O)c1[nH]c(C)c(CN(CCc2ccc(OC)c(OC)c2)C(=O)CCCC(=O)O)c1C	12	0.9	0.9	-3	6	14
COc1cc(C(=O)NCCC(=O)NC2CCCCCCC2)cc(OC)c1OC	-10	0.2	0.6	-3	37	83*
O=C(NC1(C(F)(F)F)NC(=O)N(Cc2cccnc2)C1=O)c1cccs1 (stereo not drawn)	-11	0.5	0.6	3	37	52*
SMILES	Mac1 fbg inh	CYP2C19 activ	CYP2C9 act	CD11b adhes enh	CYP2C9 inhib	CYP2C19 inh
C=CCN(C(=O)Cn1c(C(=O)OC)cc2oc(C)cc21)c1ccccc1	1	0.1	0.5	-4	48	92*
CCCN1CCN(CCCNC(=O)Cn2nc(-c3ccccc3)ccc2=O)CC1	-8	1	1	-10	2	-3
COc1ccc(/C=N\NC(=O)C2C(=O)NCC2c2ccccc2)cc1O (stereo not drawn)	/	1	1	/	-2	-4
CCO/C(C)=C1\C(=O)N(CC)c2ccccc21	-6	0.7	0.6	3	40	33
CCc1c(C(=O)NCCc2ccc(OC)c(OC)c2)[nH]c(C)c1C(C)=O	-6	0.8	0.6	5	37	19
c1cc2ccc3ccc(CN4CCOCC4)c4ccc(c1)c2c34	/	0.3	1.5	/	-48	74*
Cc1ccc(Cl)cc1N1CCN(Cc2nc3ccsc3c(=O)[nH]2)CC1	4	0.3	0.8	0	22	70*
Cc1nn(-c2ccccc2)c2sc(C(=O)O)cc12	1	1	1.2	-3	-16	-3
Cc1cc(-c2ccccc2)nc2[n+]1CCN2C	-18	1	0.9	-1	10	-3
Cc1sccc1C1C(C#N)=C(N)SC(N)=C1C#N	0	0.7	1.4	-2	-38	35
O=C(CCS(=O)(=O)c1ccc(Cl)cc1)OCC(=O)N1CCCCC1	-16	0.9	0.9	1	6	9
O=C1NC(CCc2ccccc2)C(=O)N1Cc1cccc2ccccc12 (stereo not drawn)	3	/	/	4	/	/
N#Cc1nc(COc2cccc(Cl)c2)oc1NCc1ccncc1	29	0	0	-2	100*	100*
CCC(C)c1ccc(NC(=O)COC(=O)C2=COCCO2)cc1 (stereo not drawn)	10	1.1	0.9	-1	14	-6
N#Cc1ccc(COC(=O)CSc2nnc(C3CCCCC3)n2N)cc1	-8	0.8	0.9	-2	13	15
C=C(C)COc1ccc(-c2nc(N)ncc2Oc2ccccc2OCC)c(O)c1	-29	0.2	0.1	18	92*	80*
Cc1occc1-c1nnc(SCC(=O)NC(=O)NC(C)C)n1N	0	1	1.1	2	-6	1
CCC(Sc1nc2c(c(=O)[nH]1)CCC2)C(=O)Nc1cccc(OC)c1 (stereo not drawn)	-14	0.8	0.4	6	62*	23
NC(=O)CSc1nc2ccccc2n1Cc1ccccc1F	15	0.4	1	0	-1	57*
CC(C)CNC(=O)CN(C1CCCCC1)S(=O)(=O)c1ccccc1	-3	0.4	0.1	-2	92*	58*
COc1cc(NC(=S)NC(=O)c2ccccc2C)ccc1NC(=O)c1cccs1	6	0.9	0.7	-5	35	7
COc1ccc(Cl)cc1C(=O)OCC(=O)NC(=O)c1cccn1C	-15	0.8	3.3*	-2	-233	22
CCOC(=O)C(Sc1n[nH]c(N)n1)c1ccccc1 (stereo not drawn)	-4	0.8	0.8	-4	19	17
